According to PubChem BioAssay (NCI):
This is part of a sample that, as a whole, favours compounds with a hit. Of some 79,000 tested, about 15% had one in any assay. Rule as the data show it: active = growth inhibition above about 70%; inactive = the rest. Where a SMILES comes first, the peptide text is derived from it. The star is where a group is joined. Boc = CC(C)(C)OC(=O)*; OBn = c1ccc(CO*)cc1; Bn = c1ccc(C*)cc1

Experiments:
[1] = NCI Yeast Anticancer Drug Screen. Data for the rad50 strain (AID 155);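 also: 0% = growth of vehicle-only cultures of the same strain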; conditions: S. cerevisiae rad50 strain growth inhibition; at 50.0 µM; hits give high values
In short: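 Readout: growth inhibition relative to vehicle-treated cultures. Compound exposure was carried out in a genetically defined yeast strain deficient in DNA damage repair.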

[2] = NCI Yeast Anticancer Drug Screen. Data for the mec2-1 strain (AID 157); conditions: S. cerevisiae mec2-1 strain, at 50.0 µM, hits give high values
In short: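 Cells of the genetically defined mec2-1 yeast strain are incubated with test compound. Inhibition of growth is calculated against vehicle-treated controls.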

[3] = NCI Yeast Anticancer Drug Screen. Data for the sgs1 mgt1 strain (AID 161);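 also: 0% = growth of cultures given vehicle only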; conditions: S. cerevisiae sgs1 mgt1 strain, at 50.0 µM, hits give high values
In short: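 Mutant yeast exposed to compound; growth scored against vehicle-only wells.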

[4] = NCI Yeast Anticancer Drug Screen. Data for the cln2 rad14 strain (AID 165);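 also: 0% = growth equal to vehicle treated cultures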; conditions: S. cerevisiae cln2 rad14 strain, at 50.0 µM, hits give high values
In short: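 The screen exposed genetically defined yeast (cln2 rad14) to test compounds and scored growth inhibition relative to vehicle-treated controls.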

[5] = NCI Yeast Anticancer Drug Screen. Data for the bub3 strain (AID 167); conditions: S. cerevisiae bub3 mutant strain, at 50.0 µM, hits give high values
In short: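 Readout: yeast growth inhibition, expressed relative to vehicle-only wells. The test organism is a mutant strain from a panel with lesions in DNA repair or checkpoint genes.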

[6] = NCI Yeast Anticancer Drug Screen. Data for the mlh1 rad18 strain (AID 175); conditions: S. cerevisiae mlh1 rad18 strain growth inhibition; at 50.0 µM; hits give high values
In short: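 Compound-treated yeast growth, normalised to vehicle controls. Strain bears defined DNA repair mutations.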

Measured: growth inhibition

COc1ccc(-c2cc(=O)c3c(O)cc(O)c(-c4cc(-c5cc(=O)c6c(O)cc(OC)cc6o5)ccc4OC)c3o2)cc1
inactive: [1] 39.1% | [2] 17.1% | [3] 5.55% | [4] 24.6% | [5] 27.3% | [6] 20%

CC12CC3CC(C)(C1)CC(N=[N+]=[N-])(C3)C2
inactive: [1] -27.4% | [2] -9.6% | [3] -12.1% | [4] 6.15% | [5] -0.8% | [6] -29.5%

CC(C)CC(NC(=O)C(CCC(=O)OCc1ccccc1)NC(=O)OC(C)(C)C)C(=O)NC(COCc1ccccc1)C(=O)NC(Cc1ccccc1)C(=O)O (configuration not stated) (Boc-E(OBn)LS(Bn)F-OH; configuration not given here)
inactive: [1] -6.65% | [2] -4.8% | [3] -8.05% | [4] 6% | [5] 13.3% | [6] -10.8%

CC1(O)Oc2c(cc(C(C)(C)C)cc2C(C)(C)C)C1=O (configuration not stated)
inactive: [1] 17.4% | [2] -10.1% | [3] 18.2% | [4] -9% | [5] 23.6% | [6] 42.6%

CC(=O)C(=Cc1c[nH]c2ccccc12)C(C)=O
inactive: [1] 31.7% | [2] 13.7% | [3] 38.4% | [4] 9.65% | [5] 35.4% | [6] 31.6%

CCOC(=O)Cn1c(=O)n(C)c(=O)c2c1ncn2Cc1ccccc1
inactive: [1] 0.7% | [2] -31.2% | [3] -14.3% | [4] -4.25% | [5] 9.5% | [6] -14.4%

OCc1ccc2ccc3ccc(CO)nc3c2n1
inactive: [1] 14.4% | [2] 15.4% | [3] 5.6% | [4] -25.4% | [5] 15.4% | [6] 13.9%

C=C(C#N)C1OCC2OC(C)(C)OC21 (configuration not stated)
inactive: [1] 3.7% | [2] -4% | [3] -0.35% | [4] 12.3% | [5] -4.8% | [6] -25.9%

O=C(COc1ccc(F)cc1)OCCO
inactive: [1] 13.9% | [2] -20.9% | [3] -2.55% | [4] -33.2% | [5] -15.3% | [6] -18.9%

ClC1CC2CC1C1COCC21 (configuration not stated)
inactive: [1] 8.9% | [2] -5.35% | [3] -3.85% | [4] -16.2% | [5] -12.6% | [6] -8.9%

O=C(Nc1cccc2ccccc12)c1ccccc1F
inactive: [1] -1.35% | [2] 16.8% | [3] 14.9% | [4] -2.15% | [5] 21.1% | [6] 11.8%

CC1C=CC(C(N)C(=O)O)O1 (configuration not stated)
inactive: [1] -9.9% | [2] -17.6% | [3] -13.1% | [4] -0.7% | [5] -5.35% | [6] -9.85%

O=C1NC(=S)S/C1=C/c1cn(-c2ccccc2)nn1
inactive: [1] 17.4% | [2] 3.15% | [3] -5.05% | [4] -18.2% | [5] 1.75% | [6] 10.6%

C=CCC(c1ccccc1)(c1ccccc1)c1ccccc1
inactive: [1] -3.35% | [2] 5.25% | [3] 3.65% | [4] 3.55% | [5] 7.25% | [6] 8.25%

O=[N+]([O-])c1ccc(C2SCc3nc4ccccc4n32)cc1 (configuration not stated)
inactive: [1] 3.4% | [2] -14.2% | [3] 49.1% | [4] 15.2% | [5] 23.1% | [6] -2.65%

NC(=O)c1cccnc1
inactive: [1] 15.1% | [2] -41.4% | [3] 5.1% | [4] -27.2% | [5] -12.9% | [6] 9.95%

c1ccc(CNC(Cc2ccccc2)c2ccc(OCc3ccccc3)cc2)cc1 (configuration not stated)
inactive: [1] -15.2% | [2] -17.6% | [3] 4% | [4] 11.8% | [5] -10.2% | [6] -10.6%

CCCCC1(CCO)C(=O)N=C(N)NC1=O (configuration not stated)
inactive: [1] -15% | [2] -3.85% | [3] -8.05% | [4] -22.9% | [5] -5.6% | [6] -15.8%

CNc1cc2oc(=O)cc(C)c2cc1C
inactive: [1] 19.8% | [2] -12.5% | [3] 6.8% | [4] 3.6% | [5] 14.2% | [6] 10.4%

CC1CC(C)(C)NC(C2CCC=CO2)O1 (configuration not stated)
inactive: [1] 5.2% | [2] -3.9% | [3] -7% | [4] -20.6% | [5] -18.6% | [6] 5.9%

COc1cccc2c(Nc3ccc(S(=O)(=O)Nc4ncccn4)cc3)c3ccc([N+](=O)[O-])cc3nc12
inactive: [1] 59.8% | [2] 12.1% | [3] 29.2% | [4] 11.2% | [5] 32.2% | [6] 16.2%

Cc1occc1C(=S)Nc1ccc(Cl)c(/C=N/OC2CCCC2)c1
inactive: [1] 13.2% | [2] 26.1% | [3] 25.1% | [4] 30.7% | [5] 19.3% | [6] 18.8%

COC1C(O)CC(OC2CC(OC3CC(O[C@@H]4C(=O)c5c(cc6cc(OC7CC(OC8CC(O)C(O)C(C)O8)C(O)C(C)O7)c(C)c(O)c6c5O)C[C@H]4[C@H](OC)C(=O)[C@@H](O)[C@@H](C)O)OC(C)C3O)OC(C)C2O)OC1C (some centres not stated)
inactive: [1] 38.7% | [2] 28.9% | [3] 41.7% | [4] 43.7% | [5] 49.5% | [6] 48.5%

c1ccc2c[n+](CCCC[n+]3ccc4ccccc4c3)ccc2c1
inactive: [1] 46.5% | [2] 17.1% | [3] 22.4% | [4] 12.4% | [5] 41.8% | [6] 44.8%

CCN(CC)CCN1Cc2ccccc2C1
inactive: [1] -4.8% | [2] 3.85% | [3] -1.7% | [4] -14.1% | [5] 7.4% | [6] 2.45%

CCOC(=O)C(=O)C(=O)NN(C)C1=NCCN1
inactive: [1] -11.4% | [2] -2.05% | [3] 7.45% | [4] -13.6% | [5] 6.55% | [6] 2%

O=[N+]([O-])c1ccc2c(Cl)c3ccccc3nc2c1
inactive: [1] 20.1% | [2] 24.1% | [3] 2% | [4] 17.6% | [5] 34.2% | [6] 16.6%

C[N+]1(CC(O)C[N+]2(C)CCCCCC2)CCCCCC1
inactive: [1] 11.3% | [2] 14.1% | [3] -7.65% | [4] -6.2% | [5] -2.9% | [6] 32.8%

CN(C)C=NC1CC(C)(C)NC(C)(C)C1
inactive: [1] -18.2% | [2] 2.2% | [3] 3.1% | [4] -49.1% | [5] 13.2% | [6] -12.9%

C[Si](C)(C)N1N=NC2C(=O)N(c3ccccc3)C(=O)C21 (configuration not stated)
inactive: [1] -10.4% | [2] -0.5% | [3] -13.4% | [4] 0.1% | [5] 0.4% | [6] -7.4%

COc1ccc(C2=Nn3c(nc4sc(-c5ccccc5)cc4c3=O)SC2)cc1
inactive: [1] -16.9% | [2] -9.15% | [3] -25.6% | [4] 3.55% | [5] -8.05% | [6] -16%

CCOC(=O)/C=C/C(=O)[O-].CCOC(=O)/C=C/C(=O)[O-].NC1CCCCC1N.[Pt+4]
inactive: [1] 19.2% | [2] 25.9% | [3] 19.4% | [4] -2.1% | [5] 20.1% | [6] 10.2%

COC1C(C(=O)O)=CC=CC1OC(C)=O (configuration not stated)
inactive: [1] 10.6% | [2] -5.45% | [3] -2.55% | [4] -44.1% | [5] 2.8% | [6] 13.6%

CCCCNC(=O)CC
inactive: [1] 3.1% | [2] -11.2% | [3] 3% | [4] 4.85% | [5] 14.9% | [6] -1.95%

CCCCC(Nc1nncs1)Nc1nncs1
inactive: [1] -8.9% | [2] -18% | [3] 9.85% | [4] 3.7% | [5] 11.3% | [6] 2.6%

OC1CCCN(CCNN2CCCC2)C1 (configuration not stated)
inactive: [1] 17.9% | [2] 9.65% | [3] 15.4% | [4] 31.1% | [5] 2.35% | [6] 15.3%

CCCC(=O)SCC[N+](C)(C)C
inactive: [1] -10.2% | [2] -48.3% | [3] 15.4% | [4] 21.6% | [5] -13.3% | [6] 4.5%
